From PubChem BioAssay AID1259343 (VanderVen Lab, College of Veterinary Medicine, Cornell …, 2017)
Screen size: about 6,200 compounds; about 2,900 (47%) were called active. So high a share suggests a set chosen from earlier hits. The list shows a part of the results. Values without a mark were called inactive. Rule as the data show it: active = inhibition above about 50%; inactive = the rest.

Test: Mycobacterium tuberculosis growth inhibition, primary screen (AID 1259343)
Conditions: inhibition: at 10 µM, stronger effect = higher value; outcome: 10 uM

| SMILES | inhibition |
| --- | --- |
| CCc1ccc(Nc2ncnc3c2nnn3C)cc1 | 69.2% (active) |
| CNS(=O)(=O)c1ccc(C(=O)Nc2ccc(C)c(C)c2)o1 | -15.4% |
| Cc1cc(NC(=O)c2ccco2)n(-c2nc(C)c(C)c(=O)[nH]2)n1 | 100% (active) |
| CCc1c(C)nc(-n2nc(C)cc2NC(=O)c2ccc(OC)cc2)[nH]c1=O | 99.8% (active) |
| Cc1ccccc1CN1CCN(c2ccc(S(=O)(=O)C(F)F)cc2)CC1 | 27.6% |
| O=[N+]([O-])c1cnc(Nc2cccc(Cl)c2)c([N+](=O)[O-])c1 | 97.7% (active) |
| O=S(=O)(Nc1nc2ccccc2s1)c1ccc(Br)s1 | 70.2% (active) |
| COCCNC(=S)NN=C(C)c1ccc(Cl)s1 | 79.3% (active) |
| O=C1CCCCC1Sc1nn(-c2ccc(F)cc2)c(=S)s1 (configuration not stated) | 70.1% (active) |
| NC(=O)C1(N2CCCCC2)CCN(c2nc(-c3ccc(Cl)cc3Cl)cs2)CC1 | -20.2% |
| CC1CN(c2ccc(C(=O)NC(c3ccccc3)c3ccc(Cl)cc3)cn2)CCN1 (configuration not stated) | 33.2% |
| COc1ncc(CN2CCCC(CCc3ccccc3C(F)(F)F)C2)cn1 (configuration not stated) | 77.6% (active) |
| COc1ccc(-n2nnc3c(SCc4cccc(Cl)c4)ncnc32)cc1 | -33.7% |
| CCC(C)n1nccc1NC(=O)c1n[nH]c2ccccc2c1=O (configuration not stated) | 3.7% |
| CC(=NNC(=O)COc1ccc(F)cc1)c1ccc2c(c1)Nc1ccccc1S2 | 16% |
| Cc1ccc(-n2c(Cl)c(Cl)nc(Cl)c2=O)cc1 | 102% (active) |
| Cc1ccc(Nc2nc(N3CCN(Cc4ccccc4)CC3)nc3nccnc23)cc1Cl | 19.4% |
| O=C(CCc1nnc(Cc2ccc(-c3ccccc3)cc2)o1)NC1CCc2ccccc21 (configuration not stated) | 62% (active) |
| COc1cc2c(cc1O)C(SC)=NC(C)(C)C2 | 55.5% (active) |
| COc1cccc(NC(=O)c2c[nH]c3c(c(C)nn3-c3ccccc3)c2=O)c1 | 90.4% (active) |
| O=C(Nc1ccc(-c2ccco2)cc1)C1CCCN(Cc2coc3ccccc3c2=O)C1 (configuration not stated) | 31.3% |
| CCOc1cccc(OCCOc2cccc(Br)c2)c1 | 36.5% |
| COCC(C)NC(=O)C12CCC(C)(C(=O)O1)C2(C)C (configuration not stated) | 100% (active) |
| CCOc1ccc(C=C2N=C(C(C)(C)C)OC2=O)cc1OC | 23.4% |
| N#CC(=Cc1ccc([N+](=O)[O-])o1)c1nc(C2CC2)cs1 | -16.5% |

| SMILES | inhibition |
| --- | --- |
| O=C(Nc1cccc(-c2cccc(F)c2)c1)C1CCN(CCCn2cccn2)CC1 | 89.5% (active) |
| CC(C)(C)c1cc(/C=C(\C#N)C(N)=S)cc(C(C)(C)C)c1O | 102% (active) |
| Cc1cc(NC(=O)c2ccco2)n(-c2nc3c(c(=O)[nH]2)CCC3)n1 | 101% (active) |
| CN(C)CCNc1c2c(c(C#N)c3nc4ccccc4n13)CCCC2 | 20% |
| Fc1ccc(-c2noc3nc(OCc4ncccn4)ccc23)cc1 | 46% |
| O=C(NCc1ccccc1F)c1cccc(COCC(F)(F)C(F)F)c1 | 68.7% (active) |
| CCCCCCSC1=C(C#N)C(=O)NC(CO)S1 (configuration not stated) | 98.9% (active) |
| Cc1ccc(NC(=O)N2CCN(CCCOC(c3ccc(Cl)cc3)c3ccc(Cl)cc3)CC2)cc1 | -2.85% |
| CC(C)(C)c1ccc(C(O)c2ncc(-c3ccccc3)[nH]2)cc1 (configuration not stated) | 13.8% |
| CNS(=O)(=O)c1cc(NC(=O)CNC(=O)C2CCCCC2)ccc1C | 8.53% |
| COc1cc(C=NOCc2cccc3ccccc23)ccc1OC(F)F | 52.4% (active) |
| Cc1nc(SCC(=O)N2CCCCC2C)c2c3c(sc2n1)CCCC3 (configuration not stated) | 51.5% (active) |
| CCCCc1ccc(C(=O)O)nc1 | 40.9% |
| O=C(O)c1cc(Oc2ccc([N+](=O)[O-])cc2)cc(Oc2ccc([N+](=O)[O-])cc2)c1 | 60.2% (active) |
| O=C1NC(C2=Cc3cc(Cl)ccc3OC2)Nc2ccccc21 (configuration not stated) | 0.99% |
| CN(Cc1ccc2c(c1)OCO2)c1ccc(C(=O)NC2CC2)cn1 | 12.6% |
| Brc1ccc(Oc2nnc(-c3ccccc3)s2)cc1 | 43.2% |
| NC(CC1CCCC1)c1ccc(Oc2ccccc2)cc1 (configuration not stated) | 79.5% (active) |
| NC(=O)CC1CCN(Cc2noc(Cc3ccc(Br)cc3)n2)CC1 | 24.6% |
| O=C(CN1CCCC1c1ccsc1)Nc1ccccc1Br (configuration not stated) | 41.9% |
| Cc1cc(C)cc(Oc2cc(-n3nc(C)cc3C)ncn2)c1 | 65.7% (active) |
| CCCCOC(=O)c1ccc(N/C=C(\C#N)c2nc(C3CC3)cs2)cc1 | 79.1% (active) |
| COc1ccccc1C(=O)Nc1ccc2c(c1)CN(Cc1c[nH]c3ccccc13)CC2 | 45.8% |
| Fc1ccc(-n2cc(-c3ccnc(NCc4ccco4)n3)cn2)cc1 | 18.7% |
| Cc1cc(=O)[nH]c(-n2nc(C)cc2NC(=O)C(C)C)n1 | 100% (active) |

| SMILES | inhibition |
| --- | --- |
| Cc1nn(-c2ccccc2)c2[nH]cc(C(=O)NCc3ccccc3Cl)c(=O)c12 | 31.5% |
| Clc1cccc(CN2CCCC(Nc3ccccc3)C2)c1 (configuration not stated) | 59.2% (active) |
| O=C(COc1cccc(Cl)c1)N1CCC(CCc2ccc3c(c2)OCO3)CC1 | 43.2% |
| CSC(c1ccc(O)cc1)=[N+]1CCOCC1 | 99.3% (active) |
| O=C(NN=Cc1ccco1)c1cc(-c2ccc(Cl)cc2)n[nH]1 | 43.3% |
| CCc1ccc(C(O)c2ncc(-c3ccc(C)cc3)[nH]2)cc1 (configuration not stated) | 1.21% |
| O=C(O)CC1(CC(=O)Nc2cc(C(F)(F)F)cc(C(F)(F)F)c2)CCCCC1 | 88.4% (active) |
| O=S(=O)(Nc1c(F)cccc1F)c1c(Cl)cccc1Cl | 78.8% (active) |
| COCCOc1ccc(CNS(=O)(=O)c2ccc(F)c(Cl)c2)cc1 | 30.9% |
| CCc1ccc(-c2nc(SC3CCCCC3=O)n[nH]2)cc1 (configuration not stated) | 57.1% (active) |
| O=C(O)c1cnc(/C=C/c2cnn(-c3ccc(Cl)cc3)c2)s1 | 62.2% (active) |
| NC(=S)N=Nc1ccc(NN=C(N)N)cc1 | 101% (active) |
| Cc1cc(NC(=O)c2cccc([N+](=O)[O-])c2C)n(-c2nc(C)c(C)c(=O)[nH]2)n1 | 98.3% (active) |
| O=C(Cc1cccc(Cl)c1)N1CCOC(COCc2ccccc2F)C1 (configuration not stated) | 30.4% |
| COc1cccc(CN(C)Cc2nc(-c3cccs3)no2)c1 | 54.7% (active) |
| CCCCN=C1SCC(c2cc(C)n(Cc3ccco3)c2C)=NN1C | 44% |
| Cc1n[nH]c(C)c1CCCCCOc1cccc(Cl)c1 | 99.2% (active) |
| O=C(Nc1ncccc1OC(F)F)c1cncc(Br)c1 | 89.3% (active) |
| CC(=NNC(=S)NC(C)C)c1ccc2c(c1)Nc1ccccc1S2 | 20.4% |
| N#Cc1ccc(NS(=O)(=O)c2ccc(F)cc2)cc1 | 77.8% (active) |
| O=C(Nc1ncc(-c2ccccc2)s1)OCC(F)(F)F | 0.3% |
| CCOc1ccccc1N=Cc1c(C)c(C#N)c2[nH]c3ccccc3n2c1=O | 1.57% |
| CC1Cc2cc(S(N)(=O)=O)ccc2N1CCCc1ccccc1 (configuration not stated) | -10.1% |
| N#CC(C(=O)CC1CCCC1)c1nc(N)nc(Nc2ccccc2)n1 (configuration not stated) | 1.29% |
| N#CC(C(=S)Nc1ccccc1)=C1NN=C2CCCCCN21 | 41.7% |

| SMILES | inhibition |
| --- | --- |
| CC1CCc2nc(NC(=O)C3CCN(c4ncccn4)CC3)sc2C1 (configuration not stated) | 90.3% (active) |
| N#Cc1ccc(NC(=O)NCc2ccn(-c3ccccc3)n2)cc1 | 32.1% |
| CC(C)c1cc(C(=O)NC2CC2)nn1-c1nc2ccccc2s1 | 94.4% (active) |
| CC1CCN(c2nnc(C(=O)Nc3ccccc3)c3ccccc23)CC1 | 24.6% |
| CCC(=NNC(=O)c1ccc(F)cc1)c1cc(Cl)cc(Cl)c1O | 53.1% (active) |
| COCC(=O)Nc1cccc(-c2ccc3c(c2)OCCO3)c1 | 63.2% (active) |
| OCCN=Cc1cn(-c2ccccc2)nc1-c1ccc(Cl)cc1 | 59.3% (active) |
| CC1=CCCC(C)(C)C1C=CC(C)=NNc1nc2ccccc2[nH]1 (configuration not stated) | 36.3% |
| CC1CCC(NC(=O)COc2ccccc2Br)CC1 (configuration not stated) | 42.5% |
| CC(OC(=O)c1cc(Cl)c(O)c(Cl)c1)c1ccc(F)cc1 (configuration not stated) | 45.8% |
| CCOc1ccc(NC(=O)c2cncc(Br)c2)cc1F | 44.8% |
| Clc1ccc(C2CC(c3ccc(Cl)cc3)n3ncnc3N2)cc1 (configuration not stated) | -10.5% |
| NC(=O)c1cc(Cl)ccc1OCc1ccccc1Br | 1.54% |
| CN(C)c1cccc(Nc2nccc3c2cc(-c2ccsc2)n3C)c1 | 63.8% (active) |
| CNC(=O)NC(=O)CCSC(C)c1nc(-c2ccc(C)c(F)c2)no1 (configuration not stated) | 91.8% (active) |
| Brc1ccc(-c2ccc(C=NNC3=NCCCCC3)o2)cc1 | 92.4% (active) |
| CC(C)(C)c1ccc(-c2ccnc3nc(N4CCN(C(=O)c5ccc([N+](=O)[O-])o5)CC4)nn23)cc1 | 74.3% (active) |
| Fc1ccc(NN=Cc2ccccn2)c(F)c1 | 103% (active) |
| Cc1cc(=O)[nH]c(Nc2nc(C)c3cc(C)c(C)cc3n2)n1 | -34.5% |
| O=C(Nc1ccc(SC2CCCC2)cc1)c1ccc(=O)[nH]c1 | 53.3% (active) |
| Oc1ccc(-c2ccc(I)cc2)cc1 | 20.3% |
| C[C@]12C=CC(=O)C=C1CC[C@@H]1C2=CC[C@]2(C)[C@@H](C(=O)CN3CCN(c4cc(N5CCCC5)nc(N5CCCC5)n4)CC3)CC[C@@H]12 | 89.9% (active) |
